High-throughput results deposited in PubChem by NMMLSC.
An excerpt weighted towards active compounds, which were near 2.5% of everything screened.
MEKK2wt PB1 HTS – raises or lowers MEK5 binding to wildtype human MEKK2 PB1 domain; bead flow cytometry, Alexa488-MEK5 binding to MEKK2 WT; actives lie on both sides; binding response (% of control), % at 10 µM; hit rate 1.1% among 290,000; AID 1531; in the data active means binding response below about 67% or above about 130%
GRK2 inh – inhibitors of human GRK2 displacing RNA aptamer; bead flow cytometry, FAM-aptamer displacement from GRK2; inhibition of aptamer binding, % at 10 µM; hit rate 0.59% among 330,000; AID 488847;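 active means inhibition of aptamer binding above 40%, roughly 3 SD of noise, on plates passing a quality check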;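 further: median bead fluorescence of bound FAM aptamer so fluorescent compounds give negative values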
MEKK2 mut-MEK5 – signal of MEK5 binding to mutant human MEKK2 PB1 domain; bead flow cytometry, Alexa488-MEK5 binding to MEKK2 mutant; AID 1530; percent response, % at 10 µM; hit rate 0.35% among 290,000; in the data active means percent response above about 24%, passing the limit was not always enough
MEKK3 PB1 HTS – MEKK3-MEK5 PB1 interaction, increase or decrease | Q99759 | bead-based flow cytometry, Alexa488-MEK5 binding to MEKK3; actives lie on both sides; 0 = blocked by unlabeled MEK5, 100 = vehicle | binding response (% of control), % at 10 µM | hit rate 1.4% among 290,000;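 active means binding response more than 3 SD above or below the average of its plate-row segment, actives on both sides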;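 further: Alexa488 bead fluorescence after subtracting the streptavidin-only scavenger bead signal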
Target sequence (Q99759 whole entry, looked up): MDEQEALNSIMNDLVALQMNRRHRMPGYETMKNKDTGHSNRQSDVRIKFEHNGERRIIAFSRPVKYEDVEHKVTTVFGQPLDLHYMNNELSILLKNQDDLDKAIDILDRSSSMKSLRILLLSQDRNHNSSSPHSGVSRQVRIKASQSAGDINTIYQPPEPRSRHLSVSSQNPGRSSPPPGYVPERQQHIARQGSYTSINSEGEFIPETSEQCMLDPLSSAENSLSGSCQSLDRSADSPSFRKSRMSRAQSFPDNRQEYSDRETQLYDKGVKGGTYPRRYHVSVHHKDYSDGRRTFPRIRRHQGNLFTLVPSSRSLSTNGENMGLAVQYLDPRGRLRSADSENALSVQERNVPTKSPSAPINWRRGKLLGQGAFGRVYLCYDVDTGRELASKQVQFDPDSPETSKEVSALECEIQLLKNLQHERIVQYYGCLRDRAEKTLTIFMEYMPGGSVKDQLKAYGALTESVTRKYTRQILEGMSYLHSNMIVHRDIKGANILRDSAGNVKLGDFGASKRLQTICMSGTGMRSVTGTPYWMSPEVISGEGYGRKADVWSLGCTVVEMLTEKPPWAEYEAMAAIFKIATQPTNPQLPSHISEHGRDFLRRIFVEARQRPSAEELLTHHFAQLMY
MEKK2wt confirm – raises or lowers MEK5 binding to wildtype human MEKK2, retest; bead flow cytometry, Alexa488-MEK5 binding to MEKK2 WT; actives lie on both sides; AID 1892; shares compounds with MEKK3 PB1 HTS; hit rate 2.4% among 5,900; binding response (% of control), % at 10 µM; in the data active means binding response below about 16% or above about 210%; inactive means in between
MEKK2mut confirm – signal of MEK5 binding to mutant human MEKK2, retest; bead flow cytometry, Alexa488-MEK5 binding to MEKK2 mutant; shares compounds with MEKK3 PB1 HTS; AID 1893; percent response, % at 10 µM; hit rate 2% among 5,900; in the data active means percent response mostly above about 71%, no sharp cut-off; inactive means mostly below about 38%;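 further: higher means compound restores mutant binding toward wildtype level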
MEKK3 confirm – confirmation of inhibitors of MEK5 binding to human MEKK3; shares compounds with MEKK3 PB1 HTS; bead flow cytometry, Alexa488-MEK5 binding to MEKK3; active compounds read low; binding response (% of control), % at 10 µM; hit rate 1.8% among 5,900; AID 1894;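 active means binding response below 72% of control, or above a set upper limit, though filed actives all read lower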;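 further: 100% = DMSO only wells and 0% = binding blocked by excess unlabeled MEK5; lower values mean stronger disruption of MEK5 binding to MEKK3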
* = called active by the depositor; x = not tested or not shown; [ ] = remark or other dose.

SMILES	MEKK2wt PB1 HTS	GRK2 inh	MEKK2 mut-MEK5	MEKK3 PB1 HTS	MEKK2wt confirm	MEKK2mut confirm	MEKK3 confirm
CCn1cc(C(=O)O)c(=O)c2cc(F)c(N3CCNCC3)cc21	97	6	-4	74*[inhibitor]	95	-5	103
CC(O)[C@H]1CNCCN1CCc1cccc(F)c1 (stereo not given in full)	x	1	x	x	x	x	x
O=C(Nc1cccc(-c2cccc(F)c2)c1)C1CCN(C2CCC2)CC1	146*	0	17	103	134	26	103
O=C(O)C12CC3CC(C1)CC(n1ncc(N4CCN(c5ccccc5)CC4)c(Cl)c1=O)(C3)C2	102	0	-1	145*	106	2	104
Cc1nnc(SCc2ccccc2)n(N)c1=O	93	0	-1	69*[inhibitor]	100	-2	103
COc1cc(NC(=O)CSCC(=O)Nc2cc(OC)cc(OC)c2)cc(OC)c1	85	2	-18	91	x	x	x
O=C(O)c1cccc(C(=O)O)c1Br	152*	2	11	109	104	6	98
CSc1ccccc1NC(=O)COc1ccc(Cl)cc1C	112	13	3	106	x	x	x
CCCNC(=O)CSc1nc2ccccc2c(=O)n1CCC	112	0	-1	128*	101	3	104
COCCN1CCC(CNCc2cn[nH]c2-c2ccc(C)c(C)c2)C1 (stereo not given)	161*	0	31	100	159	43	114
CCOc1ccc(CO[C@@H]2O[C@H](CO)[C@@H](O)[C@H](O)[C@H]2NC(C)=O)cc1OC	104	0	0	102	x	x	x
COc1ccccc1CNS(=O)(=O)c1ccc2c(c1)CC(C)N2C(=O)C1CCC1 (stereo not given)	94	0	1	98	x	x	x
c1ccc(CN2CCC(Nc3nc(-c4ccccc4)nc4ccccc34)CC2)cc1	144*	0	21	104	162	32	106
CCCCc1c(C)nc2ccc(Br)cc2c1SCCC#N	106	x	21	101	x	x	x
COc1ccccc1C(c1nnnn1Cc1ccco1)N1CCN(c2cccc(C)c2C)CC1 (stereo not given)	96	0	-1	49*[inhibitor]	99	0	104
CCCCNc1cc(C(=O)O)cc(S(N)(=O)=O)c1Oc1ccccc1	16*[inhibitor]	1	-1	87	94	-6	99
NS(=O)(=O)c1ccc(CNC(=O)CNC(=O)c2ccc(Br)o2)cc1	100	1	-2	100	x	x	x
NC(=O)CSc1nc2cc([N+](=O)[O-])ccc2n1-c1cccc(C(F)(F)F)c1	109	5	1	133*	106	4	106
Cc1ccc2c(c1)c1c3n2CCN(CC(O)CNC(C)C)C3CCC1 (stereo not given)	169*	4	12	107	119	4	98
Cc1ccc(CSc2nnc3ccc(-c4ccncc4)nn23)cc1	74	0	-30	63*[inhibitor]	101	3	97
CCOC(=O)c1c2n(c3ccc(O)cc13)CCCCC2	97	0	4	99	x	x	x
OC(CNCCC(c1ccccc1)c1ccccc1)COc1ccccc1 (stereo not given)	313*	0	142*	109	115	5	105
COCCCn1c(=O)c2ccccc2n(CC(=O)Nc2ccc3c(c2)OCCO3)c1=O	101	1	-3	99	x	x	x
COc1ccccc1C(=O)NC(=O)COC(=O)c1ccc([N+](=O)[O-])cc1	x	0	x	x	x	x	x
O=C(/C(=C/c1ccc(Cl)cc1)c1nc2ccccc2[nH]1)c1cccs1	96	0	-1	91	x	x	x
SMILES	MEKK2wt PB1 HTS	GRK2 inh	MEKK2 mut-MEK5	MEKK3 PB1 HTS	MEKK2wt confirm	MEKK2mut confirm	MEKK3 confirm
CCOCCOC(=O)C1=C(C)N(C)C(=O)NC1c1ccccc1Cl (stereo not given)	0.0*[inhibitor]	1	-19	1.0*[inhibitor]	104	2	102
CC(=O)c1ccc(N2CCN(C(=S)NCc3ccco3)CC2)cc1	53	3	-16	46*[inhibitor]	93	-27	92
Cc1ccc(Cl)cc1N1CCN(C(=O)Cc2cn(C)c3ccccc23)CC1	117	0	5	130*	106	4	107
CCO[C@@H]1OC(C(=O)NC2CC2)=C[C@H](c2c[nH]c3ccccc23)[C@H]1CCCO	111	6	1	82*[inhibitor]	99	-7	103
CC(=O)c1c(C)[nH]c(C(=O)Nc2ccccn2)c1C	97	5	-6	95	x	x	x
Cc1cc(Cl)ccc1NC(=S)NCc1ccccc1Cl	109	x	0	128*	103	2	101
CCN(CC)c1ccc2cc(C(C)=O)c(=O)oc2c1	104	0	4	104	x	x	x
CCN(CC)S(=O)(=O)c1cc(C)ccc1NC(=S)Nc1cccnc1	99	0	0	103	x	x	x
Cc1cccc(NC(=S)N(CCCN2CCCC2)Cc2cccn2Cc2ccc(Cl)cc2)c1	206*	0	65*	110	169	41	109
CSc1ccc(-c2sc(Nc3ccccc3)n[n+]2-c2ccccc2)cc1	148*	7	10	106	121	31	102
CCN(CC(=O)Nc1c(F)cccc1F)C(=O)c1cc([N+](=O)[O-])ccc1N1CCCCC1	x	3	x	x	x	x	x
Fc1ccccc1N1CCN(Cc2cc(-c3ccccc3)on2)CC1	101	0	0	100	x	x	x
O=C(CSc1ccccc1)NCCSCc1ccccc1	111	2	2	140*	102	2	101
COc1ccccc1N(CC(=O)NCCSCc1ccc(Cl)cc1)S(C)(=O)=O	111	1	11	108	x	x	x
CC(c1ccccc1)N1CCn2c(nc3cc(NC(=O)c4cccs4)ccc32)C1 (stereo not given)	35*[inhibitor]	0	-33	19*[inhibitor]	101	7	101
COc1cccc(OC)c1C(=O)Nc1cccc(S(=O)(=O)Nc2ccccc2Cl)c1	x	4	x	x	x	x	x
CCn1c(SCC(=O)NC)nnc1C(C)C	102	0	3	94	x	x	x
COc1ccc(C(CCNCc2ccc(N(C)C)cc2)c2ccccc2OC)cc1 (stereo not given)	148*	0	22	108	142	18	105
O=C(Cc1ccc(Cl)cc1)NC1CC1	101	4	-4	108	x	x	x
Cc1cccc(N2CCN(C(=O)CCC(=O)N3CC(C)Oc4ccc(C)cc43)CC2C)c1 (stereo not given)	94	0	-6	95	x	x	x
